Shiga toxin inh: Shiga toxin inhibition | Vero cells, Shiga toxin protein synthesis inhibition reporter | inhibition, % at 38.7 µM | 9.2% of 290,000 active | AID 2315; in the data active means inhibition mostly above about 28%, no sharp cut-off; inactive means mostly below about 43%; further: 0% is about no effect
Giardia FBPA inh: blocks Giardia fructose-bisphosphate aldolase activity; AID 2451; 0.71% of 290,000 active; Potency, µM (doses to about 59.6 µM), for inactives: at the top dose activity, negative = inhibition, actives largely listed as inhibitors; A8B2U2; purified Giardia FBPA; further: potency means the concentration at half of the fitted maximal effect; on the % scale 0 is the no-effect control and ±100 the full control effect; nearly all actives have a fitted effect of over 55% in size
Target sequence (A8B2U2 whole entry, looked up): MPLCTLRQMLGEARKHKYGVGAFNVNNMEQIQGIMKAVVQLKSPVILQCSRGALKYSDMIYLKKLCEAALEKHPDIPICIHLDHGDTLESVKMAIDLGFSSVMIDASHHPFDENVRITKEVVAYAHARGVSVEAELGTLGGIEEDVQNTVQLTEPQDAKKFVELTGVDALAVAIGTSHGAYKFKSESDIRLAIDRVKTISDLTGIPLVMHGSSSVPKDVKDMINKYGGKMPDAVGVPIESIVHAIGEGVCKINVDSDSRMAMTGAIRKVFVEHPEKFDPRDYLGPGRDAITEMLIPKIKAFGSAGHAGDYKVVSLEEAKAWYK
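Giardia FBPA (40 nM reagent) was preincubated 10 min at RT with compound (up to 57.5 uM final), then substrate plus GAPDH/TPI/NAD/arsenate coupling system with diaphorase/resazurin was added; resorufin fluorescence (525/598 nm) was read after 20 min.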
CHX counter: counter-screen for Shiga toxin inhibitors: cycloheximide protein synthesis inhibition; cell reporter, cycloheximide protein synthesis inhibition counterscreen; max response, %; 12% of 300,000 active; AID 2314; in the data active means max response mostly above about 13%, no sharp cut-off; inactive means mostly below about 14%; further: read at 38.3 µM for the half of the compounds with a filed dose; 0% is about no effect
Tb PYK inh: inhibitors of Trypanosoma brucei pyruvate kinase. TbPYK enzyme, Kinase-Glo Plus ATP luminescence, 45 min. Potency, µM (series often up to 76.8 µM), inactives show at the top dose activity, negative = inhibition, usual class: inhibitors. 0.12% of 410,000 active; further: potency means the concentration at half of the fitted maximal effect; on the % scale 0 is the no-effect control and ±100 the full control effect; nearly all actives have a fitted effect of over 50% in size
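Enzyme and substrate buffer are dispensed first and compound is pin-transferred. ADP at 130 uM final then starts the reaction, which runs 45 min at room temperature. Detection reagent is added for 10 min before luminescence is imaged.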
LmPK inh: LmPK (Leishmania mexicana) enzyme inhibition; Q27686; purified LmPK, Kinase-Glo ATP luminescence, 1 h; Potency, µM (highest dose often 57.5 µM), inactives show at the highest dose activity change, negative = inhibition, actives largely listed as inhibitors; 0.37% of 290,000 active; further: potency means the concentration at half of the fitted maximal effect; on the % scale 0 is the no-effect control and ±100 the full control effect
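In 50 mM imidazole pH 7.2 with 7 mM MgCl2, LmPK (0.1 nM) turned over PEP (0.5 mM) and ADP (0.1 mM) for 1 h at room temperature. Luciferase read-out of ATP.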
RE007 growth inh: less growth of the S. pombe RE007 Vpr strain; S. pombe RE007 Vpr strain, BacTiter-Glo ATP luminescence, 24 h; Potency, µM (titrated, usually from 92.2 µM), for inactives: top-dose activity change, negative = less growth, actives largely listed as inhibitors; 0.21% of 360,000 active; AID 651644; active means well fitted falling curve with a large enough effect; inconclusive means small, poorly fitted or top-dose-only effect; inactive means no such curve, though single readings can be large or run the other way; further: potency means the concentration at half of the fitted maximal effect; on the % scale 0 is the no-effect control and ±100 the full control effect; nearly all actives have a fitted effect of over 50% in size
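Fission yeast RE007 carrying one integrated HIV-1 vpr copy, seeded at OD 0.01 in PMG+AL medium with 23 nL pinned compound. Grown 24 h at 30 degrees; viability read by BacTiter-Glo luminescence after 5 min.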
Active calls of the source: *; u = inconclusive; x = no result given; [ ] = dose if it differs, or a comment. Only a selection was taken, and hits are over-represented in it overall. Unless noted, the call rests on the fitted dose curve; in most records, active means well fitted curve in the direction sought with a large enough effect; inconclusive means small, poorly fitted or top-dose-only effect, or another doubt; inactive means no such curve, though single readings can be large; an effect the other way counts as inactive or inconclusive.

SMILES	Shiga toxin inh	Giardia FBPA inh	CHX counter	Tb PYK inh	LmPK inh	RE007 growth inh
COC(=O)[C@@H]1CC[C@H](C)[C@@H](c2ccc(C)cc2)N1C(=O)c1ccc(/C=N\OCC[C@@H]2C=C[C@H](OC(C)=O)[C@H](COC(C)=O)O2)cc1	x	1.3%[12.9 µM]	x	x	x	x
CC1CCC/C(=C\c2ccc(O)cc2)C1=O (configuration not stated)	x	x	x	2.4%	x	u
Cc1nn(C(C)c2nc(-c3ccccc3)no2)c(C)c1[N+](=O)[O-] (configuration not stated)	-11.0	0.8%	6.0	-1.1%	-1.5%	-2.9%
CCOc1ccc(-n2c(/C=C/c3cccc(F)c3)nc3cc(OC)c(OC)cc3c2=O)cc1	x	x	x	0.3%	x	x
COc1ccc(NC(=O)/C=C/c2ccc3c(c2)OCO3)cc1	78.0*	-13.1%	47.6*	-2.5%	-1.4%	2.3%
COc1ccc(NC(=O)c2cccs2)c([N+](=O)[O-])c1	80.3*	2.6%	37.5*	-5.7%	-5.9%	-9.9%
CCOC(=O)N[C@H](Cc1c[nH]c2ccccc12)C(=O)Nc1cccc(Cl)c1	x	x	x	0.9%	x	x
Cc1cccc(Nc2ccc(C(=O)N3CCOCC3)cn2)c1	65.6*	4.4%	46.1*	1.4%	2.7%	1.7%
O=C(O/N=C(\c1ccccc1)c1ccccn1)c1cccc2ccccc12	12.2	-4.4%	14.2*	-11.1%	2.3%	-8.0%
Cc1ccc2nc(NCc3ccccc3)c(C=NCc3cccnc3)c(=O)n2c1	30.3*	5.0%	14.2*	-12.8%	0.3%	-11.7%
Cc1nn(-c2ccccc2)c(=O)c2ccccc12	17.6	5.3%	14.1	-1.2%	0.1%	18.3%
CC(=O)Nc1ccc(O)c(-c2nc3ccccc3s2)c1	131.3*	-5.9%	49.2*	1.1%	2.5%[11.5 µM]	-12.2%
Cc1cccc(NC(=O)c2c(O)c3ccccc3n(C)c2=O)c1	x	2.4%	24.9*	-1.8%	-0.2%	8.5%
O=C(N/N=C/c1cccc(Cl)c1)c1c(O)c2c([nH]c1=O)CCCC2	46.5	0.4%	18.2*	0.9%	2.3%	5.5%
COc1ccc(N2Cc3ccc(OC)c(OC)c3C2=O)cc1	75.8*	-0.1%	47.8*	0.9%	5.0%	6.2%
CC1(C)CC(=O)C=C(Nc2ccc3c(c2)OCCO3)C1	50.2	0.1%	51.9*	7.0%	5.0%	24.9%
O=C(O)CSC(=S)N1CCCC1	3.7	-1.5%	-1.2	1.5%	-6.0%	3.6%
O=C(Nc1cccc(Cl)c1)C1CC1c1ccccc1 (configuration not stated)	x	x	x	-2.6%	x	-7.5%
CCCCOc1ccc(C2(C)CC(=O)NC2=O)cc1 (configuration not stated)	77.6	3.7%	21.5*	-10.0%	-1.2%	0.5%
CC(=O)c1coc2c1cc(O)c1ccccc12	36.4	u	12.7	4.6%	4.4%	-9.4%
COc1ccccc1C(=O)N/N=C(\C)CC(=O)Nc1ccc2c(c1)OCCO2	29.9	2.7%	9.4	-1.1%	-3.0%	-9.3%
CCc1ccccc1NS(=O)(=O)c1ccc2[nH]cc(C(=O)N3CCCCC3)c(=O)c2c1	x	x	x	-2.9%	x	x
Cc1ccc2cc(C#N)c(SCC(=O)N3CCCC3)nc2c1	27.0	1.2%	22.2*	-14.9%	8.9%	-20.0%
CCc1nc(N2CCN(C(=O)CCl)CC2)c2c3c(sc2n1)CC(C)CC3 (configuration not stated)	35.9	-19.2%	10.9*	4.9%	-0.6%	-9.7%
O=C1c2cccnc2C(=O)N1c1ccccc1-c1ccccc1	5.1	-3.3%	-3.4	-5.1%	3.3%	20.9%
Cc1cc(C=C2C(=O)c3ccccc3C2=O)c(C)n1-c1ccccc1	118.2*	-25.9%	51.5*	-3.8%	-25.0%	2.8%
C(=N\N1CCN(Cc2ccccc2)CC1)/c1cccs1	44.9*	-1.8%	40.5*	-3.5%	-1.4%	-5.8%
O=C(c1ccc(CS(=O)c2ccccc2Cl)o1)N1CCN(c2cccc(C(F)(F)F)c2)CC1 (configuration not stated)	x	x	x	2.1%	x	x
COc1cccc(-c2csc(NC(=O)Oc3ccccc3)n2)c1	137.1*	-4.5%	47.6*	7.0%	-0.2%	-11.4%
CCOC(=O)Cc1csc(NC(=O)Cc2cccs2)n1	1.9	-0.2%	-2.5	x	1.6%	-16.2%[3.69 µM]

Bioassay records deposited in PubChem by National Center for Advancing Translational Sciences (NCATS).
